Screening results from PubChem BioAssay.
A selection: hits, their analogues and other compounds. The true share with any hit is near 12%.
PLK1 PBD block: inhibitors of human PLK1 polo-box domain binding; AID 720504; actives 2.8% (n = 360,000); Potency, µM, inactives show max response, negative = inhibition, most hits filed as inhibitors; P53350; Plk1 PBD binding of FITC phosphopeptide, fluorescence polarization; note: potency is the fitted concentration of half-maximal effect; series mostly up to about 57 µM; % is set by controls: 0 for no effect and ±100 for the full control effect; nearly all actives have a fitted effect of over 65% in size
Target sequence (P53350 whole entry, looked up, the tested form may be a part): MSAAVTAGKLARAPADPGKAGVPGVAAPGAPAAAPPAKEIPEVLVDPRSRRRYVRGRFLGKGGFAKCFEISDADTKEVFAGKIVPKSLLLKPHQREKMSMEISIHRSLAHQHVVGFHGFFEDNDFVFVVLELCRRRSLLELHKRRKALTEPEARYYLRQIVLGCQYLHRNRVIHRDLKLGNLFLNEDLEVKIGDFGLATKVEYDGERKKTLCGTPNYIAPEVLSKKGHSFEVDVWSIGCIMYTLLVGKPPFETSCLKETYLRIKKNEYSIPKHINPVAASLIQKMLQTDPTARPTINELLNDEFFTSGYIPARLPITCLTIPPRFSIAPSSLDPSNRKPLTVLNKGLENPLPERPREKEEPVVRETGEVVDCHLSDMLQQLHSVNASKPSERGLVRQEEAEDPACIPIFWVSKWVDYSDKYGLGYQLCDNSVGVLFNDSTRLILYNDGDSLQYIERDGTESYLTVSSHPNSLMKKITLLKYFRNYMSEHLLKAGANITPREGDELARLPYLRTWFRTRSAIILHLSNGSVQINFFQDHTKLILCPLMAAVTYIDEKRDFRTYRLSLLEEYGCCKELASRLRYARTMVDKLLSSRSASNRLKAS
HP1b chromo inh: blocks HP1-beta chromodomain binding to methylated histone tails | P83916 | actives 0.56% (n = 390,000) | AlphaScreen HP1-beta / biotin-H3K9me3 peptide binding | Potency, µM (series often up to 114 µM), for inactives: at the highest dose activity change, negative = inhibition, most hits filed as inhibitors; note: potency is the fitted concentration of half-maximal effect; nearly all actives have a fitted effect of over 70% in size
Target sequence (P83916 whole entry, looked up): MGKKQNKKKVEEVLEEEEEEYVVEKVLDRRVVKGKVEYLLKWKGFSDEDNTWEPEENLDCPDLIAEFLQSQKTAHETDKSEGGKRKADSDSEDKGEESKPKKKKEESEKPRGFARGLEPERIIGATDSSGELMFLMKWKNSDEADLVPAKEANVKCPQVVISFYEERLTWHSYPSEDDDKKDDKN
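HP1-beta protein (50 nM final) preincubated 30 min at room temperature with biotinylated H3(1-18)K9me3 peptide (50 nM) in PBS pH 7.4, 0.01% Tween-20, then compound added for 30 min. AlphaScreen streptavidin donor/nickel chelate acceptor beads (10 ug/mL final), 30 min dark, luminescence read.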
BAZ2B inh: blocks human BAZ2B; Q9UIF8; AlphaScreen BAZ2B-H3K14Ac peptide displacement; Potency, µM (highest dose often 114 µM), for inactives: at the top dose activity change, negative = inhibition, hits mostly inhibitors; actives 4.4% (n = 360,000); note: potency is the fitted concentration of half-maximal effect; % is set by controls: 0 for no effect and ±100 for the full control effect; nearly all actives have a fitted effect of over 60% in size
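AlphaScreen luminescence quantifies BAZ2B engagement of H3K14Ac peptide; the protein and biotinylated peptide are both at 50 nM final, buffer PBS pH 7.4 with 0.01% Tween-20, all steps at room temperature.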
PI5P4K alpha inh: PI5P4K alpha (human) kinase inhibition | P48426 | PI5P4Kalpha enzyme, ADP-Glo luminescence, 60 min; active compounds read low | max response, % | actives 1.2% (n = 330,000); active = max response of -50% or lower; inconclusive = between -30% and -50%; inactive = -30% or higher; note: value at the top dose of about 77 µM; % is set by controls: 0 for no effect and ±100 for the full control effect
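Controls without substrate or without enzyme flank wells where PI5P4Kalpha converts substrate using 5 microM ATP (final). Incubation lasts 60 minutes at room temperature; ADP formed is read by ADP-Glo luminescence.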
G9a block: inhibitors of human histone lysine methyltransferase G9a. Q96KQ7. G9a H3K9 monomethylation, AlphaScreen, 2 h. Potency, µM (titrated, usually from 102 µM), for the others: at the top dose activity, negative = inhibition, actives largely listed as inhibitors. actives 8.8% (n = 350,000). AID 504332; note: potency is the fitted concentration of half-maximal effect; % is set by controls: 0 for no effect and ±100 for the full control effect; nearly all actives have a fitted effect of over 75% in size
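G9a (20 nM) preincubated 15 min RT with compounds, then 500 nM biotinylated H3K9 peptide and 20 uM SAM added; 2 h RT reaction. Monomethyl-H3K9 product detected by AlphaScreen with anti-H3K9me1 antibody, streptavidin donor and anti-rabbit IgG acceptor beads.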
JMJD2A Tudor inh: inhibitors of human JMJD2A Tudor domain; AlphaScreen JMJD2A-Tudor / H3K4me3 peptide binding; actives 4.4% (n = 390,000); Potency, µM (titrated, usually from 114 µM), for inactives: at the top dose activity change, negative = inhibition, usual class: inhibitors; O75164; note: potency is the fitted concentration of half-maximal effect; % is set by controls: 0 for no effect and ±100 for the full control effect; nearly all actives have a fitted effect of over 50% in size
* = called active by the depositor; ? = inconclusive; / = no result shown; [ ] = dose if it differs, or a comment. Unless noted, calls come from the whole dose curve; as a rule, active = well fitted curve in the direction sought with a large enough effect; inconclusive = small, poorly fitted or top-dose-only effect, or another doubt; inactive = no such curve, though single readings can be large; an effect the other way counts as inactive or inconclusive.

SMILES	PLK1 PBD block	HP1b chromo inh	BAZ2B inh	PI5P4K alpha inh	G9a block	JMJD2A Tudor inh
Cc1ccc(N2CCN(C(=O)c3ccccc3NC(=O)c3ccccc3C(=O)O)CC2)cc1	-8.1%	24.0%	-36.1%	-1.2	56.2µM*	-19.5%
CCn1c(SCC(=O)Nc2ccccc2C(=O)OC)nc2c1c(=O)n(C)c(=O)n2C	/	/	2.1%	/	28.2µM*	/
COc1cc(/C=c2/sc3nc(-c4ccccc4)c(-c4ccccc4)n3c2=O)cc(OC)c1OC	1.0%	-8.2%	-35.5%	7.0	?	-17.3%
O=C(NC(=S)N(Cc1ccccc1)c1ccccn1)C1CCCCC1	?	27.7%	-4.7%	-7.1	28.2µM*	-6.4%
COC(=O)C1C(=O)C2=C(CC1C)NC(=O)CC2c1cccc(C)c1 (stereo not drawn)	26.7µM*	-9.7%	7.8%	-12.6	0.2%	-17.8%[11.4 µM]
Cc1ccc(C(=O)COC(=O)C(Cc2c[nH]c3ccccc23)NC(=O)c2ccc(C(C)(C)C)cc2)cc1 (stereo not drawn)	/	6.0%	-9.4%	/	?	-31.4%
O=C(CN1CCN(Cc2ccccc2)CC1)Nc1ccc(Br)cc1	-11.2%	20.2%	-2.3%	3.7	-1.5%[0.501 µM]	-11.1%
O=C(CSc1ccc([N+](=O)[O-])cn1)Nc1ccc2c(c1)OCCO2	-16.1%	20.3%	?	0.9	?	-23.2%
COc1cc(C2CC(=O)c3c(ccc4ccccc34)N2)ccc1O (stereo not drawn)	2.1%	5.2%	-22.7%	-5.6	11.2µM*	-16.9%
O=C(Oc1c(Cl)cc(Cl)c2cccnc12)N1CCOCC1	-9.5%	10.8%	8.2%	/	4.4%[12.7 µM]	-9.0%
CC(C)c1cc(C(C)C)c(S(=O)(=O)Nc2cccc3cccnc23)c(C(C)C)c1	/	/	/	/	/	-0.7%
CC12CCC(C(=O)N(CSC(=S)N/N=C\c3ccccc3Cl)C1=O)C2(C)C (stereo not drawn)	-21.6%	5.1%	-35.5%	10.3	3.8%[59 µM]	?
CCOC(=O)C(C)n1cnc2c(nnn2-c2ccccc2)c1=O (stereo not drawn)	-0.6%	41.3%	-22.2%	0.4	14.6%	2.0%
COc1cc(C(O)c2nc(-c3ccccc3OC)cs2)ccc1F (stereo not drawn)	-2.5%	/	/	9.2	/	/
COc1ccc(C2Nc3ccccc3C(=O)N2Cc2ccccc2)cc1COc1cccc(Cl)c1 (stereo not drawn)	/	/	/	/	/	-2.7%
CCn1c(C)c(C2=CCN(S(=O)(=O)c3ccccc3)CC2)c2ccccc21	3.7%	?	?	15.8	39.8µM*	?
CCOC(=O)c1cc(CC)sc1NC(=O)CN1CCN(C(=O)c2ccco2)CC1	?	-14.7%	?	-6.9	?	?
CCOC(=O)NCCOC(=O)Nc1ccc(Cl)cc1	?	66.0%	-4.1%	0.3	11.4%	-5.2%
N#C/C(=N\Nc1ccc(S(=O)(=O)N2CCc3ccccc32)cc1)C(N)=S	26.7µM*	6.31µM*	31.6µM*	-62.1*	15.8µM*	?
Cc1cc(C)nc(SCC(=O)NC2=NC(=O)C(C)S2)n1 (stereo not drawn)	?	-5.0%	10.8%	/	17.8µM*	?
O=C(CSc1ncc(-c2ccc(F)cc2)n1Cc1ccco1)Nc1ccc2c(c1)OCO2	-9.3%	-56.4%	11.2µM*	7.2	?	44.7µM*
Cc1ccc(-n2cccc2/C=C2/C(=N)N3C(=NC2=O)SN=C3S(C)(=O)=O)cc1	?	-23.6%	44.7µM*	-67.0*	39.8µM*	15.8µM*
CCOc1cc(CNCc2cc(OC)cc(OC)c2)ccc1OC	-8.1%	?	?	0.3	39.8µM*	1µM*
O=C(CSc1nnc(-c2ccccc2)n1Cc1ccco1)Nc1ccc2c(c1)OCCO2	-15.7%	-0.8%	-38.2%	-8.0	39.8µM*	-31.0%
O=C(NC(=S)Nc1ccccc1)c1ccc(-c2ccccc2)cc1	-9.9%	?	7.3%	8.0	17.9%[59 µM]	-15.2%
SMILES	PLK1 PBD block	HP1b chromo inh	BAZ2B inh	PI5P4K alpha inh	G9a block	JMJD2A Tudor inh
CC(=O)C(Sc1ccc2nnc(-c3ccc(C)cc3)n2n1)C(C)=O	0.2%	21.9%	-2.0%	0.2	31.6µM*	?
O=C(Nc1ccnn1C1CCN(C2CCCCC2)CC1)c1cccc(F)c1	-18.2%	36.8%	10.3%	-1.3	/	25.1µM*
Cc1ccc(C(=O)OCC(=O)N(CC(C)C)c2c(N)n(Cc3ccccc3)c(=O)[nH]c2=O)s1	0.3%	22.7%	-5.7%	2.4	79.4µM*	-4.2%
C/C=C(\C)C(=O)Nc1cccc(C2=NOC3(C2)C[C@@H](C(N)=O)N(C(=O)/C(C)=C/C)C3)c1 (stereo partly drawn)	4.3%	47.2%	-13.1%	-2.5	-40.6%[59 µM]	-9.0%
CCn1cc2nc(SCC(=O)Nc3ccccc3F)n(Cc3ccc(C)cc3)c(=O)c2n1	/	6.6%	-12.9%	/	?	-13.6%
CC(C)CN1CCCC2(CCN(S(=O)(=O)c3ccccc3)CC2)C1	/	/	/	/	7.8%[12.7 µM]	/
CCc1nn(CC(=O)NC(C)CCc2ccccc2)c(=O)c2cc3c(OC)cccc3n12 (stereo not drawn)	/	21.5%	2.4%	/	26.3%[59 µM]	7.3%
CCC(CO)Oc1cc(NCc2cccc(F)c2)c2ncn(C(C)C)c2c1 (stereo not drawn)	-11.2%	-22.3%	/	1.6	/	?
COc1ccccc1NS(=O)(=O)c1cc([N+](=O)[O-])ccc1N/N=C/c1sc(N2CCOCC2)nc1-c1ccccc1	17.2%	?	?	1.6	39.8µM*	-11.8%
CN(Cc1ccccc1)C(=O)CN1CCN(C(c2ccccc2)c2ccccc2)CC1	0.8%	-3.2%	-30.7%	2.8	-37.6%	-19.6%
Cc1ccccc1OCCCCCn1ccnc1	-6.8%	-0.6%	-30.6%	/	-16.6%	?
Cc1cccc(Cn2c(=O)n(CC3CCC(C(=O)N4CCOCC4)CC3)c(=O)c3sccc32)c1 (stereo not drawn)	/	48.1%	-15.5%	/	4.7%[59 µM]	-14.0%
C=C(C)C(=O)Nc1cccc(C2=NOC3(C2)C[C@@H](C(N)=O)N(C(=O)CC(c2ccccc2)c2ccccc2)C3)c1 (stereo partly drawn)	?	20µM*	12.6µM*	?	?	20µM*
CCOc1ccc2oc(C(=O)N(C)CCc3ccc(OC)c(OC)c3)c(C)c2c1	-5.6%	25.5%	-28.1%	-12.6	5.2%[12.7 µM]	-20.5%
CCOc1ccc(Cl)cc1C1CC(=O)Nc2cc(OC)c(OC)c(OC)c21 (stereo not drawn)	/	14.3%	2.9%	/	3.2%[59 µM]	-7.5%
CCCn1c(=O)c2sccc2n2c(CCCC(=O)NC3CCC(C)CC3)nnc12 (stereo not drawn)	/	16.5%	-3.0%	/	0.6%[59 µM]	-16.5%
COc1ccc(-c2noc(CSc3nc(-c4ccccc4)cc(=O)[nH]3)n2)cc1	-3.1%	36.8%	26.0%	/	39.8µM*	-17.9%
O=C(Nc1ccc(Br)cn1)c1cccc(C(=O)Nc2ccc(Br)cn2)c1	-14.5%	62.7%	-1.1%	-3.5	20.1%	89.1µM*
COc1cc2c(cc1OC)C(O)=CC(=O)C2=O	-12.0%	/	/	-54.3*	/	/
